High-throughput results deposited in PubChem by several laboratories.
A selection: hits, their analogues and other compounds. The true share with any hit is near 3.5%.
Bead autofluor – compound fluorescence in toxin protease inhibitor counterscreen. compound autofluorescence counterscreen, microsphere flow cytometry; stronger effect = higher value. fluorescence intensity (no concentration beside the values). actives 3.1% (n = 360,000). AID 624483; in the data active means fluorescence intensity above about 16000; inconclusive means no clear call, values can overlap the other calls
BoNT-F LC inh – BoNT F light chain protease inhibition | Multiplex microsphere protease cleavage assay, flow cytometry | inhibition, % at 10 µM | actives 0.22% (n = 360,000) | AID 588497; in the data active means inhibition above about 35%, passing the limit was not always enough; inconclusive means no clear call, values can overlap the other calls
BJeLR lethal – kills HRASV12-expressing BJeLR cells. BJeLR (HRASV12) viability, CellTiter-Glo ATP luminescence, 48 h. inhibition, % (concentration not given with the values). actives 0.17% (n = 300,000). AID 1554; in the data active means inhibition above about 50%; inconclusive means no clear call, values can overlap the other calls
BoNT-A LC inh2 – inhibitors of Botulinum neurotoxin A light chain protease; multiplex microsphere protease substrate cleavage, flow cytometry; inhibition, % at 10 µM; actives 0.17% (n = 360,000)
Anthrax LF inh2 – blocks Bacillus anthracis lethal factor protease. inhibition, % at 10 µM. actives 0.12% (n = 360,000). P15917. multiplex microsphere protease cleavage assay, LF
Target sequence (P15917 whole entry, looked up): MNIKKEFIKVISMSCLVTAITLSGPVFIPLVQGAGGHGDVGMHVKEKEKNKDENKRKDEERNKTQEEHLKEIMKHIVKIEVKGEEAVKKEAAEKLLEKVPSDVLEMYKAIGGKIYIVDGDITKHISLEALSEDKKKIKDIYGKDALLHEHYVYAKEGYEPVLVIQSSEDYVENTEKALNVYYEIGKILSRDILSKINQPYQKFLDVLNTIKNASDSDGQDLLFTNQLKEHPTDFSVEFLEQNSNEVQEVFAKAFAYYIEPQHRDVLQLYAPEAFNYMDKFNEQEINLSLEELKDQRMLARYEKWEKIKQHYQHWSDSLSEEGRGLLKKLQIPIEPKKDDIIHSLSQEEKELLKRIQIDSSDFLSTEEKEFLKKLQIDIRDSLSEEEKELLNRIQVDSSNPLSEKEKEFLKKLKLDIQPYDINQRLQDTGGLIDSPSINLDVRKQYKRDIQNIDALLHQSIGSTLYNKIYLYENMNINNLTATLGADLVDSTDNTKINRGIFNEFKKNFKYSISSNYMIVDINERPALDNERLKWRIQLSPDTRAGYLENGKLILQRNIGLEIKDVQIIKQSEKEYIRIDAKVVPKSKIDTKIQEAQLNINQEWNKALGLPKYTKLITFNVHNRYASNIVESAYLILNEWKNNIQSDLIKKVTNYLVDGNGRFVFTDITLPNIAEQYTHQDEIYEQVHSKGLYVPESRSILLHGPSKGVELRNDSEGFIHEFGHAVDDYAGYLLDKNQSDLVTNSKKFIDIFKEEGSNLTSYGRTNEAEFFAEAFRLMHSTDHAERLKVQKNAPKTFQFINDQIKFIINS
Large screens that a line does not name were inactive. Unless noted, no stated cut-off is given here; in the data, active means inhibition above about 30%; inconclusive means no clear call, values can overlap the other calls; inactive means below that.

COc1ccc2[nH]c(=O)c(CN(Cc3cccnc3)C(=O)Nc3ccccc3)cc2c1	Bead autofluor 23007
COc1ccc(-c2cc(=O)oc3c(C)c(OCc4nn[nH]n4)ccc23)cc1	Bead autofluor 23374, BoNT-A LC inh2 inconclusive
C[C@@H]1CN([C@@H](C)CO)C(=O)c2cc(N(C)C)ccc2O[C@@H](C)CCCCO[C@@H]1CN(C)Cc1ccc2c(c1)OCO2	none (no result: BJeLR lethal)
Cc1cc(/C=C2/SC(=S)N(c3ccc([N+](=O)[O-])cc3)C2=O)c(C)n1-c1cccnc1	BoNT-A LC inh2 32.9
O=C(COc1ccc(S(=O)(=O)N2CCCC2)cc1Cl)NC1CCCC1	Bead autofluor 20890
CCC(=O)N1CCc2cc(OC)c(OC)cc2C1COc1ccc(C(=O)OC)cc1 (stereo not drawn)	Bead autofluor 21370 (no result: BJeLR lethal)
O=C(c1ccc([N+](=O)[O-])cc1)c1cc2ccc(O)cc2oc1=O	none
CCOc1ccc(/C=C/[N+](=O)[O-])c2ccccc12	BoNT-A LC inh2 47
C[C@H]1C=C(C(=O)O)O[C@@H](OCc2ccc(CO)cc2)C1	none
CN(Cc1ccccc1)C(=O)NC1CCCCC1	Bead autofluor 22110, BoNT-A LC inh2 inconclusive
COc1ccc(-n2c(=O)cc(N3CCOCC3)[nH]c2=O)cc1	Bead autofluor 19939
COCCCC1CCN(C(=O)C2CCC(=O)N(Cc3cccc(F)c3)C2)CC1 (stereo not drawn)	none
O=C(Cn1nc(C(F)F)cc1C(F)F)NNC(=S)Nc1ccc(Cl)cc1	Bead autofluor 23616
Cc1cc(C(=O)NCCC2=CCCCC2)c(C)o1	Bead autofluor 16581
COc1ccccc1C1C(C#N)=C(N)Oc2cc(C)n(Cc3ccccn3)c(=O)c21 (stereo not drawn)	Bead autofluor inconclusive, BoNT-F LC inh inconclusive, BoNT-A LC inh2 inconclusive
CCN(C(=O)c1ccc(S(=O)(=O)N(C)C)cc1)C(C)C(=O)Nc1ccc(C)cc1 (stereo not drawn)	none
CCOc1ccc(NC(=O)COC(=O)Cn2nc(C)c([N+](=O)[O-])c2C)cc1OCC	none (no result: BJeLR lethal)
O=C(Cc1ccccc1)c1c[nH]c(C(=O)NCCCn2ccnc2)c1	none (no result: Bead autofluor, BoNT-F LC inh, BoNT-A LC inh2, Anthrax LF inh2)
CCN1CCN(Cc2c(O)ccc3c2O/C(=C\C=C\c2ccccc2)C3=O)CC1	BoNT-A LC inh2 35.3
Clc1ccccc1-c1cc2nc(NCc3ccco3)ccn2n1	none (no result: BJeLR lethal)
CN1C=CC(=C2C(=O)c3ccccc3C2=O)C=C1	none (no result: Bead autofluor, BoNT-F LC inh, BoNT-A LC inh2, Anthrax LF inh2)
CCCCn1cnc2c1c(=O)n(C)c(=O)n2C	Bead autofluor 23846
CSC1=C(C#N)C(c2ccc(Cl)cc2)C2=C(CC(C)(C)CC2=O)N1 (stereo not drawn)	Bead autofluor 23927
CCOc1ccccc1C1C(C#N)=C(N)Oc2cc(C)n(C)c(=O)c21 (stereo not drawn)	Bead autofluor 21644, BoNT-A LC inh2 inconclusive
CCOc1ccc(-n2c(=O)cc(N3CCN(c4ccccc4)CC3)[nH]c2=O)cc1	Bead autofluor 21972
CC(C)(C)NC(=O)C(c1c[nH]c2ccccc12)N(C(=O)Cn1nnc(-c2ccc(Cl)cc2)n1)c1ccccc1F (stereo not drawn)	none
CC(=O)Nc1ccc(S(=O)(=O)N2CCN(C(=O)c3cccnc3)CC2)cc1	Bead autofluor 23558
COc1ccc(NC(=O)c2ccc(C(=O)c3cc(OC)ccc3OC)cc2)cc1	Bead autofluor 20895
CC(C)OC(=O)CSc1nnc(-c2ccc(Cl)cc2)n1N	Bead autofluor 21439
O=C(c1cccs1)N1CCN(C2CCCCC2)CC1	Bead autofluor 20556, BoNT-A LC inh2 inconclusive
CCOc1ccccc1C1C(C#N)=C(N)SC(N)=C1C#N	BoNT-F LC inh 50.7
NC(=S)Nc1ccc2c(c1)OCO2	none
COc1ccc(/C=C2\SC(=S)N(Cc3cccnc3)C2=O)cc1C	BoNT-A LC inh2 38
CC1CN(C(=O)CNC(=O)Cc2cccc3ccccc23)CC(C)O1 (stereo not drawn)	none (no result: BJeLR lethal)
Cc1ccc(C2=NN(CC(=O)O)C(=O)CC2)cc1	BoNT-F LC inh 50
COc1ccc(-n2c(=O)cc(N3CCN(c4ccccc4)CC3)[nH]c2=O)cc1	none
COc1ccc(CNC(=O)CSc2nnc(C)s2)cc1	Bead autofluor 19126, BoNT-A LC inh2 inconclusive
COc1ccc(NC(=O)N2c3ccccc3CC2C)cc1OC (stereo not drawn)	none
CCOC(=O)C1=CCC(c2ccccc2Cl)N(S(=O)(=O)c2ccc(C)cc2)C1 (stereo not drawn)	none (no result: BJeLR lethal)
Cc1cc(C(=O)N2CCN(S(C)(=O)=O)CC2)sc1-c1ccccc1	none
O=C(Oc1ccc(N(Cc2cccs2)C2=NS(=O)(=O)c3ccccc32)cc1)c1ccccc1F	Bead autofluor 22943
O=C(O)c1ccc(CN2C(=O)c3cccc4c([N+](=O)[O-])ccc(c34)C2=O)cc1	BJeLR lethal 72.9
O=C(Nc1ccccc1C(=O)NCCCn1ccnc1)c1ccccc1	Bead autofluor 20501
Clc1ccc(-c2cn(-c3nc4ccccc4s3)nn2)cc1	none (no result: BJeLR lethal)
COc1ccccc1-c1nc(C#N)c(N2CCN(C(c3ccccc3)c3ccccc3)CC2)o1	none
CCCCc1c(O)nc(N2CCN(Cc3ccccc3)CC2)[nH]c1=O	Bead autofluor 21940
Cc1c2c(nc3c(C(=O)NC4CC4)cnn13)CCCC2	Bead autofluor 21129
CCOc1ccc(Nc2nnc(SCc3nc4ccccc4c(=O)[nH]3)s2)cc1	none
O=C(O)CC(NC(=O)C12CC3CC(CC(C3)C1)C2)c1ccc(F)cc1 (stereo not drawn)	none
CCOc1ccccc1NC(=O)c1ccc(F)c(S(=O)(=O)N2CCC3(CC2)OCCO3)c1	Bead autofluor 17156, BoNT-A LC inh2 inconclusive
CC(=O)c1ccc(Nc2nc(CN)cs2)cc1	none (no result: BJeLR lethal)
N#C/C(=C\Nc1ccc2cn[nH]c2c1)c1nc(-c2ccccc2)cs1	none
COC(=O)c1ccc(C(=O)N2CCCC(C)(C(=O)NS(=O)(=O)C3CC3)C2)cc1 (stereo not drawn)	none (no result: BJeLR lethal)
CC(NC(=O)c1ccco1)C(=O)OC(C)C(=O)NCc1ccccc1 (stereo not drawn)	none
O=C(OCC(=O)N1CCN(C(=O)COC(=O)c2ccccc2NCCO)CC1)c1ccccc1NCCO	none (no result: BJeLR lethal)
COC(=O)Cn1c(=O)c2c(nc(Br)n2CC(=O)OC)n(C)c1=O	Bead autofluor 22104
Cc1nc2c(C(=O)N3CCC4(CC3)OCCO4)cnn2c(C)c1Cc1cccc(Cl)c1	none
CCOc1c(C(=O)CC)cc2c(C)cc(=O)oc2c1C	Bead autofluor 16306
O=C(C=Cc1ccccc1Cl)c1ccccc1	none (no result: BJeLR lethal)
O=C(COc1ccc(F)cc1)N(Cc1ccc(Cl)cc1)C1CCS(=O)(=O)C1 (stereo not drawn)	none
Nc1nnc(SCc2ccccc2)n1-c1ccccc1	Bead autofluor 17516, BoNT-A LC inh2 inconclusive
Cc1ccc(NC(=O)C(c2ccccc2)N(C)C)cc1Cl (stereo not drawn)	none
COc1ccc(C)cc1NC(=O)NCCC1=CCCCC1	Bead autofluor 21584
CCCCn1nnc(NC(=O)COc2ccc(Cl)c(C)c2)n1	Bead autofluor 17759 (no result: BJeLR lethal)
CC1Cc2ccccc2N1C(=O)COC(=O)c1cccnc1Cl (stereo not drawn)	Bead autofluor 16252, BoNT-A LC inh2 inconclusive
